Calls of active or inactive are those of the source. Rule for the calls: active = hit-call score of the fitted dose curve at least 0.9, where 1 is the maximum; inactive = score below 0.9.
The molecules below were run on Tissue Factor, F3 (gene 2152) (assay: BSK_CASM3C_TissueFactor: BioMAP Diversity Plus: CASM3C Assay for Tissue Factor Biomarker Activity (AID 2283052;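 note: cell surface tissue factor protein level read by ELISA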)). Details: primary human coronary artery smooth muscle cells; actives raise or lower the signal.

SMILES | outcome
Cc1ncc([C@@H](CCCCCCc2ccc3c(n2)NCCC3)CC(=O)O)cn1 | inactive
NNC(=O)c1ccncc1 | inactive
OC(CCl)CCl | inactive
OCCC(F)(F)C(F)(F)C(F)(F)C(F)(F)F | inactive

Each molecule was assayed on Interferon-gamma inducible Protein 10 (IP10), CXCL10 (gene 3627) (assay: BSK_hDFCGF_IP10: BioMAP Diversity Plus: hDFCGF Assay for Interferon-gamma inducible Protein 10 (IP10) Biomarker Activity (AID 2283053)). Details: primary human foreskin fibroblasts; actives raise or lower the signal.
How it was run: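 ELISA quantification of IP-10 after a 24 h chemical exposure of human dermal foreskin fibroblast primary cultures. Both increases and decreases versus DMSO fitted.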

SMILES | outcome | AC50
Cn1cc[nH]c1=S | inactive | –
CC(C)CC(C)O (centres undefined) | inactive | –
O=C1CN(N=Cc2ccc([N+](=O)[O-])o2)C(=O)N1 | inactive | –
OCc1ccccc1 | inactive | –
NC(=O)N(O)[C@@H]1COc2cc(OCc3ccccc3)ccc21 | inactive | –
C=CCc1cc(S(=O)(=O)c2ccc(O)c(CC=C)c2)ccc1O | – | 29 µM (active)
CC(C)C(=O)Nc1ccc([N+](=O)[O-])c(C(F)(F)F)c1 | inactive | –
CCn1nc(C)c2c1C(=O)NCC(c1ccc(O)cc1)=N2 | inactive | –
COc1cc2c(c(OC)c1OC)-c1ccc(OC)c(=O)cc1[C@@H](NC(C)=O)CC2 | – | 4.08 µM (active)
CNC(C)=O | inactive | –
CCOC(N)=O | inactive | –
FC(F)=C(F)C(F)(F)C(F)(F)C(F)(F)C(F)(F)C(F)(F)C(F)(F)F | inactive | –
c1ccc2cc3ccccc3cc2c1 | inactive | –
CCCCOC(=O)c1ccccc1 | inactive | –
O=C(Cl)C(F)(F)C(F)(F)C(F)(F)C(=O)Cl | inactive | –
Cn1c(=O)c2[nH]cnc2n(C)c1=O | inactive | –
CCCOc1ccc(S(=O)(=O)N2CCN(CC)CC2)cc1-c1nc2c(CC)n(Cc3ccccn3)nc2c(=O)[nH]1 | inactive | –
CC(C)CCCCCCOC(=O)C1CCCCC1C(=O)OCCCCCCC(C)C (centres undefined) | inactive | –
COS(C)(=O)=O | inactive | –
O=C(O)[C@H](O)[C@@H](O)C(=O)O | inactive | –
